Screening results as filed in PubChem BioAssay.
DAX1 inh-1 – inhibits human nuclear receptor DAX1. P51843. HEK293 Gal4-DAX1 luciferase reporter, luminescence. inhibition, % at 6.75 µM. 340,000 tested, 0.99% active;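 active means inhibition above the mean over all tested compounds plus 3 SD, cut at about 4.2% in these data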;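 further: 0% = DAX1-transfected cells with DMSO and 100% = empty-vector control cells with DMSO; inhibition shows as a rise in luminescence from relieved DAX1 repression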
Target sequence (P51843 207-470 limits assumed): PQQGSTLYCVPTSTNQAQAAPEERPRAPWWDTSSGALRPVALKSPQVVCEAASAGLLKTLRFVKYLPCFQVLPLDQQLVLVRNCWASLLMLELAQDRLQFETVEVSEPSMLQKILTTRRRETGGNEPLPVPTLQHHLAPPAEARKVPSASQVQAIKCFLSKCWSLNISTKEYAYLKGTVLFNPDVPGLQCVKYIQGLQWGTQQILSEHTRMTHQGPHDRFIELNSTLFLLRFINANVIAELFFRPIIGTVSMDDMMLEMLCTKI
hgDAF-12 ag – activates the H. glycines DAF-12 receptor ligand-binding domain. HEK293 GAL4-hgDAF12 UAS-luciferase reporter, agonist luminescence; normalized to butyrate control. activation, % at 6.8 µM. 370,000 tested, 1.8% active. AID 687014;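 active means activation above a cutoff set at the mean of all screened compounds plus 3 SD, cut at about 10% in these data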;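 further: 0% = DMSO wells and 100% = sodium butyrate wells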
DAX1 inh-2 – blocks DAX1 repression of SF-1 activated StAR promoter | HEK293T StAR-luciferase reporter, SF-1/DAX-1 repression relief | inhibition, % at 6.8 µM | 370,000 tested, 1.1% active | AID 652010;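 active means inhibition above the mean over all tested compounds plus 3 SD, cut at about 3.6% in these data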;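 further: 0% = DAX-1 cells with DMSO and 100% = cells lacking DAX-1 with DMSO; higher inhibition means more luminescence from relief of DAX-1 repression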
hcDAF12 agonist – activates DAF-12 receptor from parasite H. contortus; HEK293 hcDAF-12 lit1-tk-luc reporter, luminescence; 0% DMSO, 100% Δ7-dafachronic acid; activation, % at 6.8 µM; 370,000 tested, 1.4% active;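 active means activation above the mean of all tested compounds plus 3 SD, cut at about 5.5% in these data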;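 further: 100% = response to 3 µM Δ7-dafachronic acid high control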
ssDAF12 agonist – activates DAF-12 receptor from parasite S. stercoralis. AID 652126. 370,000 tested, 1% active. HEK293 ssDAF-12/GRIP1 lit1-tk-luc reporter, luminescence; % of 3 µM dafachronic acid response. activation, % at 6.8 µM;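 active means activation above the mean over all tested compounds plus 3 SD, cut at about 0.9% in these data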;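 further: 0% = DMSO-only wells and 100% = 3 µM delta7-dafachronic acid wells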
hgDAF12 conf – hgDAF-12 agonism, confirmation assay | shares compounds with hgDAF-12 ag | HEK293 GAL4-hgDAF12 luciferase reporter, agonist mode; percent of butyrate response | activation, % at 6.8 µM | 3,300 tested, 80% active | AID 743050;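 active means mean activation over triplicate wells above the hit cutoff derived from the earlier primary screen, cut at about 11% in these data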;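 further: 0% = DMSO low control and 100% = 2 mM sodium butyrate high control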
LXR ag 2 – counter-screen for DAF-12 agonists: agonists of human LXR-beta | shares compounds with hgDAF-12 ag | HEK293 Gal4-LXR luciferase reporter, 24 h | activation, % at 6.8 µM | 3,300 tested, under 10 active;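 active means mean activation of the triplicate above a set limit carried over from the primary screen, none filed active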
Numbers without * were called inactive; . = no result shown. Compounds with a hit are over-represented: about 4.1% of the library has one in this group of screens.

SMILES	DAX1 inh-1	hgDAF-12 ag	DAX1 inh-2	hcDAF12 agonist	ssDAF12 agonist	hgDAF12 conf	LXR ag 2
Cc1ccc2nc(NC(=O)COC(=O)c3ccncc3)sc2c1	0	9	2	1	-1	.	.
Cc1cc(NC(=O)OC2CCCCC2)ccc1[N+](=O)[O-]	1	17*	1	2	0	14*	1
CC(=O)c1cccc(NC(=S)NC(=O)c2ccc(C)cc2)c1	0	15*	4.0*	2	0	15*	1
O=c1[nH]nc(-c2ccc(F)cc2)cc1-c1ccccc1	-1	-3	0	-2	-2	.	.
O=C(NC1CCCCC1)c1cc(-c2ccccc2O)on1	3	13*	2	1	0	15*	1
COCC1CCCN(C(=O)c2ccc3oc(CCCc4ccccc4)nc3c2)C1 (stereo unspecified)	-1	-2	-2	-3	-1	.	.
Cc1nc2ccc(NC(=O)c3cc(Cl)ccc3F)cc2c(=O)[nH]1	.	9	1	-2	-1	.	.
O=c1[nH]c2ccccc2nc1/C=C/c1ccc(O)cc1	0	14*	0	-1	-1	4	1
Cc1ccc(C(=O)Nc2cc3c(cc2Cl)OCCCO3)cc1	3	17*	2	4	1	13*	0
Cc1ccc(CN2CCC(c3nc4ccc(Cl)cc4[nH]3)CC2)cc1	0	-1	-1	1	-2	.	.
CC(C)CNC(=O)OCc1cn(Cc2ccc(F)cc2F)nn1	.	2	0	-1	-1	.	.
O=C(Nc1ccc2c(c1)CCC2)Nc1ccc2c(c1)OCO2	2	14*	1	1	-1	14*	1
Cc1csc2nc(CSc3nc4ccccc4o3)cn12	1	13*	1	0	0	8	0
COCCCNC(=O)CSc1nnc(-c2cccnc2)n1C1CCCCC1	.	2	0	0	-1	.	.
CC1=C/C(=N\NC(=O)c2ccccc2)CC1	0	14*	2	3	0	1	0
Nc1nc2ccccc2n1C(=O)c1cccs1	1	15*	3	5	1.0*	13*	1
COc1ccc(C2CC(c3ccc4ccccc4c3)=NN2C(=O)CNC2CCCCC2)cc1 (stereo unspecified)	3	4	0	0	-2	.	.
CCC(=O)Nc1cccc(NC(=S)NC(=O)c2ccc(C)cc2)c1	4.8*	14*	3.8*	3	-1	16*	1
O=C(Nc1ccc(NC(=O)c2cccs2)cn1)c1ccccc1	1	16*	3	5	0	15*	1
Cc1ccc(-c2nc3ncccn3c2NC(=O)c2ccccc2)cc1	.	3	-1	-2	-1	.	.
O=C(OC12CCCN(C1)/C(=C/c1ccccc1)C2)C1CCCCC1 (stereo unspecified)	.	-1	-1	-1	-1	.	.
Cc1cc(C(=O)COC(=O)c2ccc(NC(=O)CC#N)cc2)c(C)n1C1CC1	0	4	3	-1	-1	.	.
CCc1ccc(-c2cc(C(=O)N/N=C/c3ccco3)[nH]n2)cc1	1	14*	2	4	0	3	0
COC(=O)c1ccc2nc(NC(=O)C(C)C)sc2c1	1	14*	3	2	0	15*	1
CC(=O)CC[C@H]1CC[C@]2(CCCN(C(=O)c3ccno3)C2)O1	.	-1	-1	-2	-1	.	.
SMILES	DAX1 inh-1	hgDAF-12 ag	DAX1 inh-2	hcDAF12 agonist	ssDAF12 agonist	hgDAF12 conf	LXR ag 2
COc1ccc(C(=O)Nc2ccc(SC(F)F)cc2)cc1	-1	15*	1	2	-1	12*	0
O=C(Nc1cccc(-c2csc(Nc3ccc(Cl)cc3)n2)c1)c1ccccc1	1	-1	-1	3	-1	.	.
COc1cccc(-n2nnc3c(=O)n(CC(=O)N4CCC(C)CC4)cnc32)c1	1	0	-1	-2	-1	.	.
O=C1CCc2cc(S(=O)(=O)Nc3ccccc3F)ccc2N1	0	25*	0	0	-2	0	0
CN1OC[C@@H]2CN[C@H](c3ccc(-n4ccnc4)cc3)C[C@@H]21	.	-2	-1	-2	-1	.	.
CCOC(=O)C1C(c2ccccc2)C(C(=O)OCC)C1c1ccccc1 (stereo unspecified)	1	1	0	-3	-2	.	.
CC(=O)c1cccc(NC(=O)Nc2ccc3c(c2)OCO3)c1	2	14*	2	1	0	14*	0
CC(=O)Oc1ccc(-c2csc(Nc3ccc(Cl)cn3)n2)cc1	0	3	0	-2	-1	.	.
N#Cc1ccc(S(=O)(=O)NCC2CCN(C(=O)C(=O)c3cc4ccccc4o3)CC2)cc1	.	-2	-1	0	-1	.	.
CC(=O)c1ccc(OCc2cc(C(=O)N(C)Cc3ccon3)no2)cc1	0	-1	0	-1	-1	.	.
COc1cc(/C=N/OCC(=O)Nc2cc(C)cc(C)c2)ccc1OCc1ccc(Cl)cc1	-1	16*	1	5	-1	10	1
NC(=O)c1ncn([C@@H]2O[C@H](C(=O)N[C@H](Cc3ccccc3)C(=O)N3CCN(c4ccc(Cl)cn4)CC3)[C@@H](O)[C@H]2O)n1	.	0	1	0	-1	.	.
CCN1CCN(C(=O)c2ccc(-c3nc4ccccc4s3)s2)CC1	2	17*	4.3*	4	1	11*	1
CCc1ccc2c(c1)[C@H]1OCC[C@H]1[C@@H](c1cccs1)N2	-1	14*	-2	4	0	11*	0
Clc1ccccc1OCc1nnc(-c2ccccc2Br)o1	1	10	1	2	0	.	.
CCCCNc1ncnc2c1cnn2-c1ccc(Cl)cc1	-1	16*	1	1	0	24*	1
CC(=O)c1ccc([C@H](O)[C@H](C)C(=O)N(C)c2ccccc2)cc1	.	4	-1	-2	0	.	.
O=C1/C(=C/c2cccs2)Cc2ccccc21	-1	5	0	1	-1	.	.
COc1cc(/C=N/n2cnnc2)ccc1OS(=O)(=O)c1ccccc1[N+](=O)[O-]	1	2	-1	-1	-1	.	.
CC(C)Oc1ccc(C(=O)NC2CCCCC2)cc1	2	7	2	5	0	.	.
CCc1ccc(C(=O)CN2CCSC2=N)cc1	2	20*	3	5.6*	1	17*	1
N/C(=N\OC(=O)c1ccc(Br)o1)c1cccnc1	1	14*	2	1	-2	7	0
Fc1ccc2cnc(-c3ccsc3)cc2c1	.	14*	3	3	0	7	0
O=C(c1cnsn1)N1CCC(CO)(Cc2cccc(F)c2)CC1	2	15*	2	3	0	10	0
Cn1cc([C@]2(O)C(=O)Nc3cccc(Cl)c32)c2ccccc21	.	1	-1	1	-1	.	.
Cc1ccc(C(=O)c2coc3ccc(O)c(Cl)c23)cc1	6.5*	17*	3	4	0	13*	0
